Experimental data: the supplement of paper PMC11634586
Where a name gives a salt, the structure may show the parent alone. A number with no mark means an inactive call.

Test system: NCI-H1688
Test: inhibition of cell viability relative to untreated control (fraction); higher = stronger growth inhibition, active = 0.5 or more
Conditions: 30 µM; 24 h
Procedure, shortened: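 After seeding at 3 × 10^3 cells/well in 96-well plates and a 24 h wait, NCI-H1688 small cell lung cancer cells received a natural compound library (TargetMol) at 30 µM for 24 h, kept at 37°C with 5% CO2. Triplicate readings of Cell Counting Kit-8 absorbance at 450 nm measured viability. Each value is the inhibition of cell viability as a fraction, derived from viability normalised to untreated cells.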

| SMILES | inhibition of cell viability |
| --- | --- |
| CC(C)C1=CC2=CC[C@@H]3[C@](C)(CCC[C@@]3(C)C(=O)O)[C@H]2CC1 [Abietic Acid] | 0.0466 |
| O=C[C@H](O)[C@@H](O)[C@H](O)CO (racemic) [DL-Xylose] | -0.162 |
| C[C@H]1O[C@@H](O[C@H]2[C@@H](O)C[C@H](O[C@H]3[C@@H](O)C[C@H](O[C@H]4CC[C@@]5(C)[C@H](CC[C@@H]6[C@@H]5CC[C@]5(C)[C@@H](C7=CC(=O)OC7)CC[C@]65O)C4)O[C@@H]3C)O[C@@H]2C)C[C@H](O)[C@@H]1O [Digitoxin] | 0.981 (active) |
| Cc1[nH]ccc2c1[nH]c1cc(=O)ccc12 [Harmol] | 0.664 (active) |
| COc1cc2ccc(=O)oc2cc1OC [Scoparone] | -0.0332 |
| CCNC(=O)CC[C@H](N)C(=O)O [L-Theanine] | -0.151 |
| C[C@H]1[C@H](C)CC[C@]2(C(=O)O[C@@H]3O[C@H](CO[C@@H]4O[C@H](CO)[C@@H](O[C@@H]5O[C@@H](C)[C@H](O)[C@@H](O)[C@H]5O)[C@H](O)[C@H]4O)[C@@H](O)[C@H](O)[C@H]3O)CC[C@]3(C)C(=CC[C@@H]4[C@@]5(C)C[C@@H](O)[C@H](O)[C@@](C)(CO)[C@@H]5[C@H](O)C[C@]43C)[C@H]12 [Madecassoside] | 0.808 (active) |
| O=C(O)/C=C/CCCCCCCO [10-Hydroxy-2-decenoic acid] | 0.323 |
| COc1ccc2cc3[n+](cc2c1OC)CCc1cc2c(cc1-3)OCO2 [Berberine hydrochloride] | -0.108 |
| COc1cc(O)c(C(C)=O)c(OC)c1 [Xanthoxyline] | -0.308 |
| C=CCSC[C@H](N)C(=O)O [S-allyl-L-cysteine] | -0.0574 |
| C[C@]12CCC(=O)C=C1CC[C@@H]1[C@@H]2[C@@H](O)C[C@@]2(C)[C@H]1CC[C@]2(O)C(=O)CO [Hydrocortisone] | 0.0716 |
| C=C(C)[C@@H]1CC[C@]2(CO)CC[C@]3(C)[C@H](CC[C@@H]4[C@@]5(C)CC[C@H](O)C(C)(C)[C@@H]5CC[C@]43C)[C@@H]12 [Betulin] | 0.831 (active) |
| CN[C@@H](C)[C@H]1[C@H](O)C[C@@]2(C)[C@@H]3CC[C@H]4C(C)(C)[C@@H](NC)CC[C@@]45C[C@@]35CC[C@]12C [Cyclovirobuxin D] | -0.0295 |
| COc1cc(C(C)=O)ccc1O [Acetovanillone] | 0.213 |
| COc1c(O)cc2oc3cc(O)c(CC=C(C)C)c(O)c3c(=O)c2c1CC=C(C)C [Mangostin] | 1 (active) |
| C[C@@]12C[C@@]3(O)O[C@@H](O1)[C@]1(COC(=O)c4ccccc4)[C@H]3C[C@@]12O[C@@H]1O[C@H](CO)[C@@H](O)[C@H](O)[C@H]1O [Paeoniflorin] | 0.068 |
| COc1cc(/C=C/C(=O)CC(=O)/C=C/c2ccc(O)c(OC)c2)ccc1O [Curcumin] | 0.315 |
| CC(C)=CCC/C(C)=C/CC/C(C)=C/CC/C(C)=C/CC/C(C)=C/CC/C(C)=C/CC/C(C)=C/CC/C(C)=C/CC/C(C)=C/CO [Solanesol] | 0.301 |
| COC(=O)c1ccc(O)c(OC)c1 [Methyl Vanillate] | -0.221 |
| OC[C@H]1O[C@@H](Oc2ccc(O)cc2)[C@H](O)[C@@H](O)[C@@H]1O [Arbutin] | -0.263 |
| CC(=O)[C@@]1(O)CC[C@H]2[C@@H]3CCC4=CC(=O)CC[C@]4(C)[C@H]3CC[C@@]21C [Hydroxyprogesterone] | 0.102 |
| C=C[C@](C)(O)CC[C@@H]1[C@@]2(C)CCCC(C)(C)[C@@H]2CC[C@@]1(C)O [Sclareol] | 0.318 |
| C[C@@H]1O[C@@H](O[C@@H]2[C@@H](O)[C@H](OCCc3ccc(O)c(O)c3)O[C@H](CO[C@@H]3O[C@H](CO)[C@@H](O)[C@H](O)[C@H]3O)[C@H]2OC(=O)/C=C/c2ccc(O)c(O)c2)[C@H](O)[C@H](O)[C@H]1O [Echinacoside] | 0.128 |
| O=C(CCc1ccc(O)cc1)c1c(O)cc(O)cc1O[C@@H]1O[C@H](CO)[C@@H](O)[C@H](O)[C@H]1O [Phlorizin] | -0.0544 |
